From PubChem BioAssay AID485313 (National Center for Advancing Translational Sciences (NCATS), 2010)
Among all 320,000 compounds or so, about 7,600 (2.4%) were called active. Another 3% or so got no clear call; they are omitted. This is one part of a sample in which actives are shown more often than they occur. Calls come from the whole dose curve; as a rule, active = well fitted activation curve with a large enough effect; inconclusive = small, poorly fitted or top-dose-only effect; inactive = no such curve, though single readings can be large or run the other way.

Experiment: qHTS Assay for NPC1 Promoter Activators; note: nearly all actives have a fitted effect of over 60% in size; for activation: % of control where 0% means no effect
Conditions: Huh7 NPC1 promoter luciferase reporter, 24 h; series mostly up to 9.22 µM; activation: at the top concentration
Text: NIH Chemical Genomics Center [NCGC] NIH Molecular Libraries Probe Production centers Network [MLPCN] MLPCN Grant: MH089375-01A1 Assay Submitter (PI): Yiannis A. Ioannou NCGC Assay Overview: Niemann Pick Type C (NPC) is a rare neurodegenerative lipidosis that is characterized by lipid storage in the endosomal/lysosomal system. Treatment modalities for this devastating disease are currently non-existent due to the severe obstacles associated with accessing the central nervous system with proteins or genes. The majority of mutations causing NPC disease are missense mutations that are distributed throughout the length of the NPC1 protein, with the most prevalent being the I1061T allele. Although NPC1 mutant proteins may be functional, they are typically trapped in the ER due to misfolding. […] We have developed and optimized a cell based luciferase reporter assay in 1536 well format for the identification of up-regulators of the mutant NPC1 promoter.
The NPC1 promoter is cloned in front of the luciferase reporter gene, therefore NPC promoter activation results in luciferase expression. Frozen stock of the NPC1 promoter transfected Huh7 cells were obtained from the laboratory of Dr. Yiannis Ioannou (The Mount Sinai School of Medicine, New York, NY). Cells were propagated and maintained at NCGC in medium containing RPMI-1640 supplemented with 10% FBS, 2mM L-glutamine, and 50ug/ml penicillin/streptomycin. Cells were harvested in and plated for assays in OP-MEM I reduced-serum medium supplemented with 10% FBS. The Amplite luciferase reporter gene assay kit was purchased from ABD Bioquest and prepared/stored according to manufacturers recommendations. qHTS Assay Setup: 1.#Dispensed 5ul of Huh7 cells stably expressing NPC1-luciferase at a density of 1500 cells per well 1536-well plates. 2.#Incubate cells at 37C, 5% CO2, and 95% humidity for 2 hours. 3.#Transferred 23nl per well of compound in DMSO solution. 4.#Incubated at 37C, 5% CO2, and 95% humidity for 24 hours. 5.#Dispensed 3ul per well of Amplite reagent(ABD Bioquest) per well. 6.#Incubate at ambient for 10 minutes. 7.#Read using the luminescence protocol on the ViewLux plate reader (Perkin Elmer).
Potency is the fitted concentration of half-maximal effect.

Structure (SMILES)	activation	Potency
Cc1ccc(S(=O)(=O)NCCC(=O)NCc2ccc(Cl)cc2)cc1C	-0.223% (inactive)	
CC(C)c1nc2cc(C(=O)NC(C)c3cnn(C)c3)ccc2o1 (configuration not stated)	-0.273% (inactive)	
Cc1noc(C)c1S(=O)(=O)Nc1ccc(C(=O)N2CCN(c3ccc(F)cc3)CC2)cc1	1.83% (inactive)	
S=C(c1ccc(-c2ccccc2)o1)N1CCCCC1		2.24 µM (active)
COc1ccc(OCCCC(=O)NCCc2ccccc2)cc1	0.654% (inactive)	
COc1ccc(-n2c(-c3ccc(OC)c(OC)c3)n[nH]c2=S)cc1	-0.837% (inactive)	
c1csc(-c2nnc(COc3ccc4c(c3)OCO4)o2)c1	27.6% (inactive)	
Brc1ccc(-c2csc(N/N=C/c3cccnc3)n2)cc1	3.01% (inactive)	
O=C(NCc1cccnc1)c1cccc(-c2cc3ccccc3oc2=O)c1	9.51% (inactive)	
Cc1ccc(S(=O)(=O)Nc2nc(CN3CCOCC3)nc3sc(C)c(C)c23)cc1	-3.18% (inactive)	
COc1ccc(-c2cc(C(F)(F)F)nc(NCc3cccnc3)n2)cc1	1.94% (inactive)	
Cc1ccc(N/C=C/C(=O)c2ccccc2)cc1C		2 µM (active)
C[C@H](OC(=O)n1ccnc1)[C@@H]1O[C@@]2(C)CCC[C@@H]1O2	-1.99% (inactive)	
Cc1ccc(/C=C/C(=O)OCC(=O)Nc2cccnc2Cl)cc1	-3.1% (inactive)	
O=C(/C=C/c1ccco1)Nc1ccc(Oc2ccccc2)cc1		3.98 µM (active)
O=C(CSc1nc2[nH]c(=O)[nH]c(=O)c2s1)Nc1cccc(F)c1	-6.24% (inactive)	
CCc1cccc(NC(=O)COC(=O)c2cc(=O)c3ccccc3o2)c1	-1.37% (inactive)	
CCn1c(=N)n(CC(=O)c2cccc(OC)c2)c2ccccc21		3.55 µM (active)
CCN(C(=O)CSc1ncnc2c1cnn2-c1ccccc1)C1CCS(=O)(=O)C1 (configuration not stated)	5% (inactive)	
c1ccc(-n2ncc3c(N4CCCC4)ncnc32)cc1		2.51 µM (active)
Cc1cc(C(=O)COC(=O)CCCN2C(=O)c3ccccc3C2=O)c(C)n1C	-1.36% (inactive)	
CCOC(=O)N1CCN(C(=O)COc2ccc3oc4c(c3c2)CCCC4)CC1	0.817% (inactive)	
COc1ccccc1C(=O)Nc1ccc(C)c(S(=O)(=O)N2CCCCC2)c1	-2.07% (inactive)	
O=C(Nc1ccccc1N1CCOCC1)c1csc2c1CCCC2	3.7% (inactive)	
Cc1cc(Cl)c2oc(C(=O)N(C)C(C)c3ccccn3)c(C)c2c1 (configuration not stated)	21.6% (inactive)	
COc1ccc(C(=O)Nc2nc(-c3ccc(S(=O)(=O)N4CCOCC4)cc3)cs2)cc1	-2.62% (inactive)	

Structure (SMILES)	activation	Potency
C(=N\Nc1ccc2ccccc2n1)/c1ccc2c(c1)OCO2		0.316 µM (active)
COc1ccc(CCNC(=O)CCc2ccccc2O)cc1OC	1.23% (inactive)	
COc1cc(OC)cc(C(=O)NCC(=O)N2CCCCCCC2)c1	1.24% (inactive)	
O=C(NCc1ccccc1CN1CCCC1)C1CCN(S(=O)(=O)c2ccc(Cl)cc2)CC1	-1.28% (inactive)	
CC(NC(=O)CN(C)S(=O)(=O)c1ccc(F)cc1)C1CC2CCC1C2 (configuration not stated)	6.05% (inactive)	
Cc1cccc(NC(=O)CSCC(=O)Nc2nnc(C3CC3)s2)c1	-1.19% (inactive)	
CC1(C)O[C@@H]2[C@H](O1)[C@@H](COS(=O)(=O)O)O[C@H]2n1cnc2c(=O)[nH]cnc21	0.178% (inactive)	
c1ccc(CSc2nnc(-c3ccco3)n2Cc2ccccc2)cc1		2.82 µM (active)
Cc1occc1-c1nnc(SCC(=O)NC2CCCCC2)o1	-1.6% (inactive)	
COc1ccc(COCC(O)CN2CCC(C(N)=O)CC2)cc1 (configuration not stated)	0.393% (inactive)	
NC(=O)NC(CC(=O)NNC(=O)c1ccccn1)c1ccc(Cl)cc1 (configuration not stated)	-0.18% (inactive)	
CCn1ccnc1CN(C)C(=O)c1ccc2nc(Cc3ccc(OC)cc3)oc2c1	-6.18% (inactive)	
CCOCCc1nn2c(=O)cc(CSCC(=O)Nc3cccc(C)c3C)nc2s1	-1.6% (inactive)	
O=C(Nc1ccccc1N1CCN(c2ccccc2)CC1)c1cccc(F)c1	-1.86% (inactive)	
COc1ccc(NC(=O)CSc2nc3ccccc3c(=O)n2C)cc1	-9.03% (inactive)	
O=C(CCNS(=O)(=O)c1ccccc1C(F)(F)F)Nc1ccncc1	-2.75% (inactive)	
Cc1ccc(NC(=O)CCNC(=O)c2ccc([N+](=O)[O-])cc2)cc1S(=O)(=O)N1CCOCC1	-0.724% (inactive)	
CCN(CC(=O)Nc1ccccc1C(F)(F)F)C(=O)C1CCN(C(=O)Nc2ccccc2)CC1	1.23% (inactive)	
CC(NCC(=O)Nc1ccccc1C(=O)NC1CC1)c1ccccc1Cl (configuration not stated)	-0.509% (inactive)	
O=C(Nc1nc2ccccc2s1)c1ccc2c(c1)OCO2		0.562 µM (active)
COc1ccc2c(C)cc(SCC(=O)NCC3CCCO3)nc2c1 (configuration not stated)	-1.53% (inactive)	
CCN(CC)CCN1C(=O)C(=O)/C(=C(/O)c2ccc(OC)c(OC)c2)C1c1ccccn1 (configuration not stated)	-1.38% (inactive)	
CCOCCn1[nH]c2ccccc2c1=O	8.92% (inactive)	
Cc1ccccc1-c1cc(C(=O)NCc2cccs2)n(CC2CC(c3cccnc3)=NO2)n1 (configuration not stated)	15.3% (inactive)	
COc1ccc(C2=Nc3cc(C)ccc3OC2)cc1		0.891 µM (active)
O=C(COC(=O)Cn1[nH]c(=O)c2ccccc2c1=O)Nc1ncc(Cl)cc1Cl	-0.303% (inactive)	
